PubChem BioAssay (NCI)
About 83,000 compounds went through this panel and 20% of them were active in at least one assay; those are over-represented in the sample as a whole.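 In brief: 96-well plates, 48 h treatment, single concentration, percent growth endpoint.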 The source made the active and inactive calls. The calls were made as follows: active = growth percent below 10; inactive = the rest.

Assays:
Assay in all cases: NCI-60 one-dose screen, 48 h (100 = growth as untreated, 0 = no growth, -100 = all killed)
Conditions in all cases: 10 µM unless noted
NCI-H23 lung = tested on: NCI-H23 lung
NCI-H226 lung = tested on: NCI-H226 lung
NCI-H322M lung = tested on: NCI-H322M lung
HOP-62 NSCLC = tested on: HOP-62 NSCLC
NCI-H460 lung = tested on: NCI-H460 lung
HOP-92 NSCLC = tested on: HOP-92 NSCLC
NCI-H522 lung = tested on: NCI-H522 lung
A549/ATCC NSCLC = tested on: A549/ATCC NSCLC
786-0 renal = tested on: 786-0 renal
COLO 205 colon = tested on: COLO 205 colon
DU-145 prostate = tested on: DU-145 prostate
K-562 leukemia = tested on: K-562 leukemia
MALME-3M melanoma = tested on: MALME-3M melanoma
MDA-MB-231 breast = tested on: MDA-MB-231 breast
RXF 393 renal = tested on: RXF 393 renal
SF-268 CNS = tested on: SF-268 CNS
SF-295 CNS = tested on: SF-295 CNS
SF-539 CNS = tested on: SF-539 CNS
UACC-257 melanoma = tested on: UACC-257 melanoma
M14 melanoma = tested on: M14 melanoma

Measured: growth

COc1ccc2c3c([nH]c2c1)C(=O)c1nc(C)ccc1C3=O
active: NCI-H23 lung 3.17% | NCI-H460 lung -34.9% | A549/ATCC NSCLC -11.9% | DU-145 prostate -73.2% | MALME-3M melanoma -61.8%
inactive: NCI-H226 lung 66.1% | NCI-H322M lung 43.4% | HOP-62 NSCLC 46.6% | HOP-92 NSCLC 86% | NCI-H522 lung 56% | 786-0 renal 79.7% | COLO 205 colon 63.2% | K-562 leukemia 40.7% | MDA-MB-231 breast 49.8% | RXF 393 renal 69.9% | SF-268 CNS 69.5% | SF-295 CNS 45.8% | SF-539 CNS 54.8% | UACC-257 melanoma 32.7% | M14 melanoma 19%

Cc1ccc(C(C(N)=O)C(C(N)=O)c2ccccc2)cc1 (stereo not given)
inactive: NCI-H23 lung 111% | NCI-H226 lung 109% | NCI-H322M lung 121% | HOP-62 NSCLC 111% | NCI-H460 lung 112% | HOP-92 NSCLC 99.5% | NCI-H522 lung 102% | A549/ATCC NSCLC 95.3% | 786-0 renal 102% | COLO 205 colon 115% | DU-145 prostate 111% | K-562 leukemia 90.9% | MALME-3M melanoma 129% | MDA-MB-231 breast 123% | RXF 393 renal 104% | SF-268 CNS 104% | SF-295 CNS 114% | SF-539 CNS 119% | UACC-257 melanoma 102% | M14 melanoma 108%

O=C1NCCC12CCN(c1c(Cl)cncc1-c1ccc(O)cc1)CC2
inactive: NCI-H23 lung 100% | NCI-H226 lung 83.9% | NCI-H322M lung 103% | HOP-62 NSCLC 112% | NCI-H460 lung 104% | HOP-92 NSCLC 114% | NCI-H522 lung 78% | A549/ATCC NSCLC 94.6% | 786-0 renal 100% | COLO 205 colon 105% | DU-145 prostate 108% | K-562 leukemia 97.9% | MALME-3M melanoma 117% | MDA-MB-231 breast 102% | RXF 393 renal 87.9% | SF-268 CNS 82.5% | SF-295 CNS 101% | SF-539 CNS 83.7% | UACC-257 melanoma 86.7% | M14 melanoma 114%

Cc1ccc(-c2nc(/C=C3/C(=O)Nc4ccccc43)c3ccccn23)cc1
inactive: NCI-H23 lung 72.6% | NCI-H226 lung 88.7% | NCI-H322M lung 88% | HOP-62 NSCLC 91.8% | NCI-H460 lung 40.7% | HOP-92 NSCLC 105% | NCI-H522 lung 57.7% | A549/ATCC NSCLC 75.1% | 786-0 renal 104% | COLO 205 colon 92.2% | K-562 leukemia 81.5% | MALME-3M melanoma 116% | MDA-MB-231 breast 85.2% | RXF 393 renal 38.2% | SF-268 CNS 88% | SF-295 CNS 91.9% | SF-539 CNS 94.8% | UACC-257 melanoma 102% | M14 melanoma 92.3%
active: DU-145 prostate -16.3%

N#Cc1c(-c2ccccc2)cc(-c2ccccc2)n(CCCCCC(=O)Nc2ccccc2N)c1=O
inactive: NCI-H23 lung 81.2% | NCI-H226 lung 69.9% | NCI-H322M lung 81.5% | HOP-62 NSCLC 82.3% | NCI-H460 lung 50.9% | HOP-92 NSCLC 51.9% | NCI-H522 lung 55.8% | A549/ATCC NSCLC 71.2% | 786-0 renal 57.6% | COLO 205 colon 84% | DU-145 prostate 72.6% | K-562 leukemia 46.3% | MALME-3M melanoma 76.8% | MDA-MB-231 breast 64.1% | RXF 393 renal 39% | SF-268 CNS 64.3% | SF-295 CNS 95.9% | SF-539 CNS 72.9% | UACC-257 melanoma 78.6% | M14 melanoma 80.1%

Nc1nc2c([nH]1)c1[nH]c3ccccc3c1c1[nH]c3ccccc3c21
active: NCI-H460 lung 8.05% | HOP-92 NSCLC -2.6% | COLO 205 colon -81.3% | K-562 leukemia -41.6% | MALME-3M melanoma -72.4% | MDA-MB-231 breast -38.7% | RXF 393 renal -7.44% | M14 melanoma -68.9%
inactive: NCI-H23 lung 63.5% | NCI-H226 lung 78.3% | NCI-H322M lung 25.6% | HOP-62 NSCLC 67.8% | NCI-H522 lung 26.4% | A549/ATCC NSCLC 85.5% | 786-0 renal 30.9% | DU-145 prostate 50.2% | SF-268 CNS 71.9% | SF-295 CNS 42.8% | SF-539 CNS 55.6% | UACC-257 melanoma 103%

O=C1Nc2ccccc2/C1=C\c1nc(-c2ccccc2)n2ccccc12
inactive: NCI-H23 lung 85% | NCI-H226 lung 91% | NCI-H322M lung 92% | HOP-62 NSCLC 92.9% | NCI-H460 lung 94.4% | HOP-92 NSCLC 121% | NCI-H522 lung 77.7% | A549/ATCC NSCLC 92.7% | 786-0 renal 99.4% | COLO 205 colon 110% | DU-145 prostate 86.4% | K-562 leukemia 77.2% | MALME-3M melanoma 119% | MDA-MB-231 breast 60.6% | RXF 393 renal 78% | SF-268 CNS 93.9% | SF-295 CNS 97.6% | SF-539 CNS 101% | UACC-257 melanoma 124% | M14 melanoma 79.8%

O=C(CSc1nc(-c2ccccc2)[nH]c1S(=O)(=O)c1ccccc1)NC1CC1
active: COLO 205 colon -30.9% | RXF 393 renal 4.36%
inactive: NCI-H23 lung 56.6% | NCI-H226 lung 85.8% | NCI-H322M lung 105% | HOP-62 NSCLC 21.2% | NCI-H460 lung 102% | HOP-92 NSCLC 89.6% | NCI-H522 lung 76.2% | A549/ATCC NSCLC 42.1% | 786-0 renal 94.5% | DU-145 prostate 112% | K-562 leukemia 87.4% | MALME-3M melanoma 103% | MDA-MB-231 breast 90.1% | SF-268 CNS 102% | SF-295 CNS 36.3% | SF-539 CNS 103% | UACC-257 melanoma 87.4% | M14 melanoma 96.4%
